GPR32 ag = agonists of human resolvin D1 receptor DRV1 (GPR32); CHO-K1 GPR32 beta-arrestin PathHunter luminescence, 90 min; zero percent set by DMSO-only wells; activation, % at 76.9 µM; actives 2.5% (n = 48,000); AID 1346428;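 active means activation of at least 60% and not above a set upper limit, about 1 call in 100 departs from these limits; inconclusive means activation of 40% to 60%, or above that upper limit; inactive means activation under 40%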
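CHO-K1 cells stably expressing ProLink-tagged GPR32 and Enzyme Activator-tagged beta-arrestin were seeded at 2,500 cells/well overnight, exposed to compounds for 90 min at 37 °C, then read by beta-Gal complementation chemiluminescence after 1 h detection reagent.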
NTMT1 inh = inhibitors of human N-terminal methyltransferase NTMT1; NTMT1 MTase-Glo SAH luminescence, purified enzyme; Potency, µM (titrated, usually from 114 µM), hits mostly inhibitors; actives 2.5% (n = 59,000); AID 1645870; further: nearly all actives have a fitted effect of over 65% in size
Target sequence (Q9BV86 whole entry, looked up): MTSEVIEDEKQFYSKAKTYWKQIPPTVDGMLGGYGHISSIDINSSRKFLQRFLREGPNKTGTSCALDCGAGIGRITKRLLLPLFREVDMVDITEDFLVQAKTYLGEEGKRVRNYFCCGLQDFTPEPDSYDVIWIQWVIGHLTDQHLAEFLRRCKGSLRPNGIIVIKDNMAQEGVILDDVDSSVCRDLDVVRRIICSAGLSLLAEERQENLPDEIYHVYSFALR
HTT-AS promoter = activators of huntingtin-antisense promoter activity | HEK293 HTT-AS promoter firefly luciferase reporter, 24 h; response scale: percent change from vehicle, -100% = no light | Potency, µM (series often up to 57.5 µM), hits mostly activators | actives 0.24% (n = 48,000) | AID 1508624; further: nearly all actives have a fitted effect of over 55% in size
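HEK293 luciferase promoter-reporter cells (2,500/well) plated 24 h, then compounds added at up to 57.5 uM final for 24 h at 37 °C. Firefly luminescence by Dual-Glo, normalized to vehicle (0%) and zero RLU (-100%).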
HTT prom inh = inhibits huntingtin promoter activity | HEK293 HTT promoter firefly luciferase reporter, 24 h | Potency, µM (titrated, usually from 57.5 µM), actives largely listed as inhibitors | actives 0.93% (n = 48,000) | AID 1508623; further: nearly all actives have a fitted effect of over 50% in size
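HEK293 Fluc reporter, 2,500 cells/well, 24 h pre-culture; cpds up to 57.5 uM final, 24 h 37 degrees C; Dual-Glo, 10 min RT; normalized vehicle = 0%, zero RLU = -100%.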
Hits are given with their value; 0 = inactive; ? = inconclusive; - = no result given; ! = not active in a repeat. In the library only some 4.6% were active in any assay of this set; here they are far more common. Unless noted, the call rests on the fitted dose curve; in most records, active means well fitted curve in the direction sought with a large enough effect; inconclusive means small, poorly fitted or top-dose-only effect, or another doubt; inactive means no such curve, though single readings can be large; an effect the other way counts as inactive or inconclusive.

SMILES | GPR32 ag | NTMT1 inh | HTT-AS promoter | HTT prom inh
O=C(O)C(=O)c1cn(Cc2ccccc2)c2ccc(-c3ccc(OC(F)(F)F)cc3)cc12 | - | 40µM! | 0 | 0
OCc1nnc2n1-c1ccc(Cl)cc1C(c1ccccc1Cl)=NC2 | - | 0 | - | -
Cc1[nH]nc2ccc(-c3cncc(OC[C@@H](N)Cc4c[nH]c5ccccc45)c3)cc12 | - | 39.8µM! | 0 | ?
O=c1c2ccccc2nc(/C=C/c2cccc3ccccc23)n1-c1ccccc1Cl | 0 | 0 | 0 | 28.2µM
Cc1cccc(CN2CC=C(c3noc(CCC(=O)Nc4ccc(C)c(F)c4)n3)CC2)c1 | 93.6 | 0 | 0 | 0

Bioassay records: PubChem BioAssay, National Center for Advancing Translational Sciences (NCATS)
